In PubChem BioAssay (NCI):
The panel holds about 83,000 compounds, 20% with a hit somewhere; the sample as a whole holds those more often.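 Cell lines were cultured in 96-well plates, exposed to a single compound concentration, and assessed for percent growth 48 hours later.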 Unmarked numbers belong to inactive results. The source made the active and inactive calls.

These compounds were tested on MDA-MB-435 melanoma (assay: NCI-60 one-dose screen, 48 h (100 = growth as untreated, 0 = no growth, -100 = all killed)). Conditions: 10 µM unless noted.
Protocol: Growth inhibition of the MDA-MB-435 human Melanoma tumor cell line is measured as a screen for anti-cancer activity. Cells are grown in 96 well plates and exposed to the test compound for 48 hours. Compounds are tested at a single concentration, which is 10^-5 M for most compounds. The reported endpoint is percent growth (GI% or GIPRCNT), where numbers from 0 - 100% represent growth inhibition, and numbers from -100% - 0 represent cell death. For example, a value of 40 represents 60% growth inhibition. A value of 0 means no net growth occurred over the course of the experiment. A value of -40 indicates 40% of cells at the beginning of the experiment died by the end of the experiment. A value of -100 means all cells are dead at the end of the experiment.
NCI-60 Human Tumor Cell Lines Screen was performed using the standard one-dose NCI protocol, which is described in more detail at https://dtp.cancer.gov/discovery_development/nci-60/default.htm.
Compounds with GIPRCNT values below 10 were considered active. Activity score was based on GIPRCNT using the following formula: […]
Score is 0 for GIPRCNT values of 100 or above, 50 for GIPRCNT values of 0, and 100 for GIPRCNT values of -100.

SMILES	growth
Cc1ccc(-c2nnc(SCc3ccc(O)c4ncccc34)o2)cc1	17.7%
COc1cc(-c2nc(SC(C)C)n(C(C)C)c(=O)c2C#N)ccc1OCc1ccccc1	85%
COc1cc(Cn2cc3c(c2)-c2onc(CN4CCOCC4)c2CC3)cc(OC)c1OC	101%
O=S(=O)(NCCCNc1nccc(-c2[nH]c(-c3ccccc3)nc2-c2ccc(Cl)c(O)c2)n1)c1cccc2ccccc12	16.6%
Cc1ccc(-n2cc(/C=N/NC(=O)c3ccncc3)c(-c3ccc(S(C)(=O)=O)cc3)n2)cc1	23.6%
COc1cc(OC)c(/C=C/S(=O)(=O)Cc2ccc(OC)c(NC(=O)CCC(=O)NO)c2)c(OC)c1	-2.23% (active)
CNC(=O)c1cc(-c2ccc(NC(=S)Nc3cc(C(F)(F)F)cc(C(F)(F)F)c3)cc2)nc2cccnc12	94.9%
O=C1[C@@H]2Cc3c([nH]c4ccccc34)[C@H](c3c(Cl)cccc3Cl)N2C(=O)CN1C1CCN(CC2CCCCC2)CC1	73.6%
FC(F)(F)c1cc(Nc2cccc(Oc3ccc(NC4=NCCN4)nc3)c2)ccc1Cl	-40% (active)
N#Cc1c(NC(=O)c2cccc(C(F)(F)F)c2F)sc2c1CCC(=O)C2	-30.5% (active)
O=C(Nc1ccc2c(ccn2Cc2ccccn2)c1)c1ccnnc1	98.3%
COc1cc(C2N=C(NNc3ccccc3)NC(C)=C2C(C)=O)ccc1O (stereo not given)	92.5%
Cc1noc(C)c1CSc1nc2ccccc2n1-c1ccccc1	100%
CCn1c(SCC(=O)Nc2cccc(C(=O)/C=C/c3cc(OC)c(OC)c(OC)c3)c2)nc2ccccc2c1=O	36.7%
Cc1cccc2c3c(sc12)C(c1ccc(F)cc1)C(C#N)=C(/N=C/c1ccc(Cl)cc1)O3 (stereo not given)	-12.4% (active)
Cc1cc(C)c2sc(=O)n(Cc3nnc(SCCC(=O)O)o3)c2n1	103%
COc1c(N2CC3CCCNC3C2)c(F)cc2c(=O)c(C(=O)N/N=C/c3ccc(Br)cc3)cn(C3CC3)c12 (stereo not given)	84.7%
Cc1ccc(-n2c(/C=C3\C(=O)Nc4ccccc43)ccc2CO)cc1	-10.3% (active)
CC(C)(C)CC(C)(C)n1nnnc1C(Nc1nccs1)c1cc2cccc3ccc4cccc1c4c32 (stereo not given)	102%
O=c1[nH]c(Sc2sc3ccc(Cl)cc3c2CBr)nc(=S)[nH]1	15.1%

SMILES	growth
N/C(=N\C(N)=N\c1nc2ccccc2s1)c1cccc(F)c1	104% [5 µM]
COc1cc2nc(Cl)nc(Nc3cccc(C4=Nc5c(N)nc(N)nc5NC(c5ccc6c(c5)OCO6)C4)c3)c2cc1OC (stereo not given)	88.5%
Cc1ccc(C(=O)NN2C(=O)/C(=C/C=C/c3ccco3)SC2=S)cc1	90.7%
C=CC(=O)N1CC=C(c2cc3c(N[C@H](C)c4ccccc4)ncnc3[nH]2)CC1	95%
C#C[C@]1(O)CC[C@H]2[C@@H]3CC=C4c5sc(-c6cccc(O)c6)nc5CC[C@]4(C)[C@H]3CC[C@@]21C	-51.4% (active)
COc1cc(Cn2cc3c(c2)-c2onc(CN4CCCC4)c2CC3)cc(OC)c1OC	96.4%
CCCn1cnc2c(c1=N)C(c1ccc(Cl)cc1)c1sc3c(C)cccc3c1O2 (stereo not given)	-40% (active)
O=C(NNc1nc2cc(F)c(F)cc2n2c(CN3CC4CNCC4C3)ccc12)c1ncccn1 (stereo not given)	20.4%
COC(=O)/C=C/c1c(C2(C)NC(=O)c3ccccc3N2)c(=O)oc2ccc(Cl)cc12 (stereo not given)	102%
COc1ccc(-n2c(SCc3nnc(NC(=O)c4ccc(Br)cc4)s3)nc3cc(OC)c(OC)cc3c2=O)cc1	87.5%
O=C(/C=C/c1ccc(F)cc1)c1ccc(O)cc1	67%
COc1ccc(-c2nc3ccc(-c4nnc(SCC(=O)Nc5ccc(C(=O)/C=C/c6ccc(Cl)cc6)cc5)o4)cc3[nH]2)cc1	99.3%
COc1cccc(/C=C(/C)c2ccc3cccc(OC)c3[o+]2)c1O	104%
C=CCn1c(-c2nc3ccc(C(=C(C#N)C#N)c4ccccc4)cc3[nH]2)cc2cc(Br)ccc21	75.2%
COc1ccc2c(c1)c(CC(=O)[Se]CC#N)c(C)n2C(=O)c1ccc(Cl)cc1	26.5%
N#C/C(=C\c1ccc(-c2ccc(Cl)cc2Cl)o1)c1ccc(F)cc1	93.7%
O=C(Cn1cc(-c2ccccc2)nn1)Nc1nc(-c2ccc(Cl)cc2)cs1	95.7%
Nc1ncc(-c2ccc3ncnc(N4CCc5cc(F)c(Cl)cc54)c3c2)cn1	27.1%
O=C(CCn1cc[n+](CC(=O)c2ccc(-c3ccccc3)cc2)c1)Nc1cccc2cccnc12	87.2%
COc1ccc(/C=N/NC(=O)c2cn(C3CC3)c3c(OC)c(N4CC5CCCNC5C4)c(F)cc3c2=O)cc1 (stereo not given)	100%
